Assay results: PubChem BioAssay (NCATS)
Records with an inconclusive call do not appear. Active and inactive are the calls of the source. Calls follow the shape of the dose curve; as a rule, active = well fitted curve in the direction sought with a large enough effect; inconclusive = small, poorly fitted or top-dose-only effect, or another doubt; inactive = no such curve, though single readings can be large; an effect the other way counts as inactive or inconclusive.

Key:
[1] = Quantitative highthroughput screen to assess conditional lethalithy of NOMO1 cells grown in RPMI1640 with untreated serum (RPMI+s) (AID 1963876); conditions: NOMO1 AML cells in RPMI+serum, CellTiter-Glo viability, 48 h; series mostly up to 45.8 µM; also: nearly all actives have a fitted effect of over 35% in size;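 as to viability: 100% = DMSO wells and 0% = empty wells without cells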
Summary of the method: (§1)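 Each medium arm—HPLM with 10% dialyzed FBS, or RPMI1640 with 5 mM glucose and 10% untreated or dialyzed FBS—was screened against an 11-point, 3-fold compound titration for 48 h at 37 °C, with CellTiter-Glo luminescence as endpoint.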

[2] = Quantitative highthroughput screen to assess conditional lethalithy of NOMO1 cells grown in RPMI1640 with dialyzed fetal bovine serum (RPMI+ds) (AID 1963877); conditions: NOMO1 in RPMI+dialyzed FBS viability, ATP luminescence, 48 h; series mostly up to 45.8 µM; also: nearly all actives have a fitted effect of over 30% in size;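 as to viability: 100% = DMSO control wells and 0% = empty wells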
Summary of the method: as §1

[3] = Quantitative highthroughput screen to assess conditional lethalithy of NOMO1 cells grown in Human Plasma-Like Medium with dialyzed fetal bovine serum (HPLM+ds) (AID 1963878); conditions: NOMO1 AML cells in HPLM+ds, CellTiter-Glo viability, 48 h; series mostly up to 45.8 µM; also: nearly all actives have a fitted effect of over 35% in size;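 as to viability: 100% = DMSO wells and 0% = empty wells on each plate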
Summary of the method: as §1

[4] = Quantitative highthroughput screen to assess conditional lethalithy of P12 Ichikawa cells grown in Human Plasma-Like Medium with dialyzed fetal bovine serum (HPLM+ds) (AID 1963879); conditions: ATP luminescence, 48 h; Potency: viability; series mostly up to 45.8 µM; also: nearly all actives have a fitted effect of over 35% in size
Summary of the method: as §1

[5] = Quantitative highthroughput screen to assess conditional lethalithy of P12 Ichikawa cells grown in RPMI1640 with dialyzed fetal bovine serum (RPMI+ds) (AID 1963880); conditions: ATP luminescence, 48 h; Potency: P12-Ichikawa viability; series mostly up to 45.8 µM; also: nearly all actives have a fitted effect of over 35% in size;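 as to viability: 100% = DMSO wells and 0% = empty wells on each plate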
Summary of the method: as §1

[6] = Quantitative highthroughput screen to assess conditional lethalithy of P12 Ichikawa cells grown in RPMI1640 with untreated serum (RPMI+s) (AID 1963881); conditions: ATP luminescence, 48 h; Potency: viability; series mostly up to 45.8 µM; also: nearly all actives have a fitted effect of over 35% in size;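 as to viability: 100% = DMSO wells and 0% = empty wells without cells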
Summary of the method: as §1

[7] = Quantitative highthroughput screen to assess conditional lethalithy of SEM cells grown in Human Plasma-Like Medium with dialyzed fetal bovine serum (HPLM+ds) (AID 1963882); conditions: SEM B-ALL cells in HPLM+ds, CellTiter-Glo viability, 48 h; series mostly up to 45.8 µM; also: nearly all actives have a fitted effect of over 35% in size
Summary of the method: as §1

[8] = Quantitative highthroughput screen to assess conditional lethalithy of SEM cells grown in RPMI1640 with dialyzed fetal bovine serum (RPMI+ds) (AID 1963884); conditions: SEM B-ALL cells, RPMI+dialyzed FBS, CellTiter-Glo viability, 48 h; series mostly up to 45.8 µM; also: nearly all actives have a fitted effect of over 35% in size;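 as to viability: 100% = DMSO control wells and 0% = empty wells without cells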
Summary of the method: as §1

[9] = Quantitative highthroughput screen to assess conditional lethalithy of SEM cells grown in RPMI1640 with unreated serum (RPMI+s) (AID 1963883); conditions: SEM B-ALL cells, CellTiter-Glo viability, 48 h; series mostly up to 45.8 µM; also: nearly all actives have a fitted effect of over 35% in size;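 as to viability: 100% = DMSO wells and 0% = empty wells without cells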
Summary of the method: as §1

[10] = Cellular viability qHTS for adrenocortical cancer (ACC) cell line SW-13 (AID 1963989); conditions: SW-13 ACC cells viability, CellTiter-Glo, 48 h; activity (max response): hits give low values; also: nearly all actives have a fitted effect of over 65% in size;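 as to activity (max response): cells grown in serum-free medium with ITS supplement; % is scaled to controls: 0 for no effect and ±100 for the full control effect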
Summary of the method: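 SW-13 cells in ITS-supplemented serum-free DMEM were plated overnight, then exposed for 48 h at 37C to compound titrations (up to 46 uM final). Viability was read by CellTiter-Glo luminescence; four-parameter logistic fits gave IC50 and efficacy.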

[11] = Cellular viability qHTS for adrenocortical cancer (ACC) cell line NCI-H295R (AID 1963990); conditions: CellTiter-Glo ATP luminescence, 48 h; series mostly up to 46.1 µM; also: nearly all actives have a fitted effect of over 60% in size
Summary of the method: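 Luminescent ATP read-out (CellTiter-Glo, 20 min RT) after 48 h drug exposure of NCI-H295R cells; a titration up to 46 uM final. Data normalized to doxorubicin (100% inhibition) and DMSO (0%); 4-parameter fit gives IC50, max response.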
Potency is read from the fitted curve at half-maximal effect.

CC=CC(=O)N(CC)c1ccccc1C
inactive: Potency [1] | Potency [2] | Potency [3] | Potency [4] | Potency [5] | Potency [6] | Potency [7] | Potency [8]

CC(C)(F)C[C@H](N[C@@H](c1ccc(-c2ccc(S(C)(=O)=O)cc2)cc1)C(F)(F)F)C(=O)NC1(C#N)CC1
inactive: Potency [1] | Potency [2] | Potency [3] | Potency [4] | Potency [5] | Potency [6] | Potency [7] | Potency [9] | activity (max response) [10] -2.64% | Potency [11]

N[C@@H](Cc1c[nH]c2ccc(O)cc12)C(=O)O
inactive: Potency [1] | Potency [2] | Potency [3] | Potency [4] | Potency [5] | Potency [6] | Potency [7] | activity (max response) [10] 10.6% | Potency [11]

C[C@H](NCc1ccc2c(c1)nc(NC(=O)c1ccc(-c3cn[nH]c3)s1)n2CCc1ccccc1)C(C)(C)C
active: Potency [1] 9.35 µM | Potency [2] 6.62 µM | Potency [3] 5.9 µM | Potency [4] 11.8 µM | Potency [5] 11.8 µM | Potency [6] 9.35 µM | Potency [7] 0.469 µM | Potency [8] 74.3 nM

c1ccc(CNc2nc(N3CCOc4ccccc43)nc3c2CCCC3)cc1
inactive: Potency [1] | Potency [2] | Potency [3] | Potency [4] | Potency [5] | Potency [6] | Potency [7] | Potency [8]

CNC(=O)c1ccc(N2C(=S)N(c3ccc(C#N)c(C(F)(F)F)c3)C(=O)C2(C)C)cc1F
inactive: Potency [1] | Potency [2] | Potency [3] | Potency [4] | Potency [5] | Potency [6] | Potency [7] | Potency [9] | Potency [8] | activity (max response) [10] -1.24% | Potency [11]

COc1cc(C)c(C=CC(C)=CC=CC(C)=CC(=O)O)c(C)c1C
inactive: Potency [1] | Potency [2] | Potency [3] | Potency [4] | Potency [5] | Potency [6] | Potency [7] | Potency [8]

O=C(O)[C@H](Cc1c[nH]c2ccccc12)N1C(=O)c2ccccc2C1=O
inactive: Potency [1] | Potency [2] | Potency [3] | Potency [4] | Potency [5] | Potency [6] | Potency [7] | activity (max response) [10] -15.6% | Potency [11]

C[C@@]12C(=O)OC(=O)[C@@]1(C)C1CCC2O1
active: Potency [1] 8.33 µM | Potency [2] 7.43 µM | Potency [3] 6.62 µM | Potency [4] 8.33 µM | Potency [5] 9.35 µM | Potency [6] 9.35 µM | Potency [7] 8.33 µM | Potency [8] 5260 nM

CCN(CC)CCn1c(=O)c(Cc2ccc(OC)cc2)nc2ccccc21
inactive: Potency [1] | Potency [2] | Potency [3] | Potency [4] | Potency [5] | Potency [6] | Potency [7] | Potency [9] | Potency [8] | activity (max response) [10] -3.48% | Potency [11]

Cc1cc(Nc2ncc3c(n2)N(C)C(=O)N(c2cc(NC(=O)c4cccc(C(F)(F)F)c4)ccc2C)C3)n(C)n1
active: Potency [1] 1.66 µM | Potency [2] 1.18 µM | Potency [3] 1.18 µM | Potency [4] 16.6 µM | Potency [5] 11.8 µM | Potency [6] 5.9 µM | Potency [7] 0.469 µM | Potency [8] 372 nM | Potency [10] 355 nM | Potency [11] 1.26 µM

O=C(Nc1c(Cl)cncc1Cl)c1ccc(OC(F)F)c(OCC2CC2)c1
inactive: Potency [1] | Potency [2] | Potency [3] | Potency [4] | Potency [5] | Potency [6] | Potency [7] | Potency [9] | Potency [8] | activity (max response) [10] 5.46% | Potency [11]

O=C(NC1CCOCC1)c1ccc(-c2cc(-c3cn[nH]c3-c3ccccn3)ccn2)cc1
inactive: Potency [1] | Potency [2] | Potency [3] | Potency [4] | Potency [5] | Potency [6] | Potency [7] | Potency [9] | activity (max response) [10] 6.28% | Potency [11]

CC1(C)S[C@H]2[C@H](NC(=O)[C@@H](N)c3ccc(O)cc3)C(=O)N2[C@@H]1C(=O)O
inactive: Potency [8]
active: Potency [1] 8.33 µM | Potency [2] 9.35 µM | Potency [3] 5.26 µM | Potency [4] 7.43 µM | Potency [5] 5.9 µM | Potency [6] 8.33 µM | Potency [7] 16.6 µM

NC(N)=Nc1nc(CSCCC(N)=NS(N)(=O)=O)cs1
inactive: Potency [1] | Potency [2] | Potency [3] | Potency [4] | Potency [5] | Potency [6] | Potency [7] | Potency [8]

CC(=O)Nc1cccc(-n2c(=O)n(C3CC3)c(=O)c3c(Nc4ccc(I)cc4F)n(C)c(=O)c(C)c32)c1
inactive: Potency [11]
active: Potency [1] 0.332 µM | Potency [2] 0.209 µM | Potency [3] 0.235 µM | Potency [4] 2.64 µM | Potency [5] 4.69 µM | Potency [6] 3.72 µM | Potency [7] 2.35 µM | Potency [9] 1.48 µM | Potency [8] 1870 nM

O=C1C[C@@H](c2ccc(O)cc2)Oc2cc(O)cc(O)c21
inactive: Potency [1] | Potency [2] | Potency [3] | Potency [4] | Potency [5] | Potency [6] | Potency [7] | Potency [8] | activity (max response) [10] -16.9% | Potency [11]
